{
  "source": "PubChem BioAssay (EPA / NIEHS)",
  "note": "Activity calls are given as the source filed them. How the source made its calls: active means hit-call score of the fitted dose curve at least 0.9, where 1 is the maximum; inactive means score below 0.9.",
  "data": [
    {"read-out": "Cytochrome P450 4A22 (Homo sapiens) (UniProt Q5TCH4)", "assay": "LTEA_HepaRG_CYP4A22: Life Technologies and Expression Analysis (LTEA) Assay for Cytochrome P450 4A22 (CYP4A22) using HepaRG (AID 2283495)", "conditions": "mRNA level, 48 h; actives raise or lower the signal", "method": "LTEA_HepaRG is a cell based, multiplexed-readout assay that uses HepaRG, a human liver cell line, with measurements taken at 48 hours after chemical dosing on a 96-well plate.LTEA_HepaRG_CYP4A22 is one of 102 assay component(s) measured in the LTEA HepaRG cell culture assay. It is a marker of NR mediated metabolism.Data from the assay component LTEA_HepaRG_CYP4A22 was analyzed into 1 endpoint. This assay endpoint, LTEA_HepaRG_CYP4A22, was analyzed with bidirectional fitting relative to DMSO as the negative control and baseline of activity. Using a type of inducible reporter, measures of mRNA induction for gain or loss-of-signal activity can be used to understand regulation of transcription factor activity. To generalize the intended target to other relatable targets, this assay endpoint is annotated to the cyp intended target family, where the subfamily is xenobiotic metabolism.\nA total of 1060 chemcials from the ToxCast library were tested in eight-point concentration-response experiments. Cell culture and cytotoxicity assays were conducted at Thermo Fisher Scientific's Custom Services facility (Madison, WI). A single lot of human HepaRG cells (Thermo Fisher Scientific, Frederick, MD) was used for the cell culture experiments. 96-well format collagen type I coated plates of human HepaRG cells were prepared using established methods. Briefly, cryopreserved HepaRG cells were thawed, plated at a density of approximately 100,000 cells/well in HepaRG Thaw, Plate, and General Purpose media (HPRG770, Thermo Fisher Scientific), and incubated for 48 hours. 0.5% DMSO was selected as vehicle control to balance the requisite need of DMSO in HepaRG cultures to maintain differentiation (for example, baseline metabolism, proportions of hepatocytes vs. cholangiocytes), while enabling further hepatic receptor pathway activation (for example, PXR and CAR) in response to chemical exposure. 48 hours after plating, the culture medium was replaced with HepaRG Serum-Free Incudtion Media. Cells were exposed to each test chemical in duplicate and maintained in CO2 incubators for another 48 hours. Chemical plates were thawed to room temperature and 200x concentrations of treatment groups were prepared. 8-point conentration-reponse curves were made with the highest exposure at 100 uM, followed by half-log dilutions, all in 0.5% DMSO. Each test plate contained variouse controls, induction positive controls (1mM phenobarbital), cytotoxicity positive controls ([…] aflatoxin B1), vehicle controls (0.5% DMSO), and total lysis controls (0.5% DMSO). Cell morphology images were taken using an Essen IncuCyte FLR automated microscope, with six 96-well plates imaged in about 24 minutes. Images were captured and exported and JPEG files. Spent culture media was transfered to black-well plates for the LDH assay, and remaining media was sorted at -80 C for later use. Cells were treated with RLT buffer and frozen until shipped for gene expression analysis. Total RNA was isolated from the cell suspension in 75 uL of Buffer RLT (Qiagen, Germantown, MD 20874) by Quintiles/Expression Analysis (Durham, NC) using a custom isolation procedure. Total RNA from each plate well was transferred to a preamplification plate. Fluidigm's 96.96 Dynamic ArrayTM (Fluidigm, Amsterdam, the Netherlands) technology was used for gene expression analyses by quantitative reverse transcription polymerase chain reaction (qRT-PCR, performed by Quintiles/Expression Analysis, Durham, NC)89. Standard TaqManTM Assays (Applied Biosystems/ThermoFisher Scientific, Foster City, CA) were used to assess the expression of 93 genes selected based on their selectivity and sensitivity to important hepatic receptors known to be modulated by environmental chemicals; importance in human hepatocyte functionality; and hepatotoxicity. […]", "values": [
      {"smiles": "CCc1c(C(=O)NN2CCCCC2)nn(-c2ccc(Cl)cc2Cl)c1-c1ccc(Br)cc1", "AC50": "15.8 µM (active)"},
      {"smiles": "Nc1ccc2c(c1)C(=O)c1ccccc1C2=O", "AC50": "31 µM (active)"},
      {"smiles": "COc1ccc2c(c1)c(CC(=O)O)c(C)n2C(=O)c1ccc(Cl)cc1", "outcome": "inactive"},
      {"smiles": "Cc1cc(NC(=O)C(=O)O)cc(C)c1Oc1ccc(O)c2c1CCC2", "AC50": "0.0307 µM (active)"},
      {"smiles": "CCOc1ccc2c(c1)C(C)=CC(C)(C)N2", "outcome": "inactive"},
      {"smiles": "COCCOCCOC", "outcome": "inactive"},
      {"smiles": "NCC1(Cc2noc(=O)[nH]2)CCCCC1", "outcome": "inactive"},
      {"smiles": "Cc1nc(C)nc(N2C[C@@H](C)N(c3ccnc([C@@H](C)O)n3)[C@@H](C)C2)n1", "AC50": "0.682 µM (active)"},
      {"smiles": "Cc1cccc(C)c1O", "outcome": "inactive"},
      {"smiles": "CCCCCCCCCCCCCO", "outcome": "inactive"},
      {"smiles": "CCNc1cccc(C)c1", "outcome": "inactive"},
      {"smiles": "CC(=O)OCCOCCOCCOC(C)=O", "outcome": "inactive"},
      {"smiles": "C[Si]1(C)O[Si](C)(C)O[Si](C)(C)O[Si](C)(C)O1", "outcome": "inactive"},
      {"smiles": "Cc1cc(=O)[nH]c(=S)[nH]1", "outcome": "inactive"},
      {"smiles": "CC(=O)C(C)=CC1C(C)=CCCC1(C)C", "note": "(stereo not given)", "outcome": "inactive"},
      {"smiles": "CNC(=O)[C@H]1O[C@@H](n2cnc3c(NCc4cc(Cl)ccc4OCc4cc(C)no4)ncnc32)[C@H](O)[C@@H]1N", "outcome": "inactive"},
      {"smiles": "CC1(C)NC(=O)NC1=O", "outcome": "inactive"},
      {"smiles": "Cc1ccc(Cl)cc1", "outcome": "inactive"},
      {"smiles": "CCCCCCCCCCC", "outcome": "inactive"},
      {"smiles": "Oc1ccc2c(c1)OC[C@@H](N1CCC(O)(c3ccc(F)cc3)CC1)[C@H]2O", "outcome": "inactive"},
      {"smiles": "O=C(O)CCCCC(=O)O", "outcome": "inactive"},
      {"smiles": "CCCc1cc(=O)[nH]c(=S)[nH]1", "outcome": "inactive"},
      {"smiles": "C=CCc1ccc(O)c(OC)c1", "outcome": "inactive"},
      {"smiles": "Clc1cc(Cl)c(Cl)cc1Cl", "outcome": "inactive"},
      {"smiles": "CC1(C)CC(N=C=O)CC(C)(CN=C=O)C1", "note": "(stereo not given)", "outcome": "inactive"},
      {"smiles": "O=c1[nH]cc(F)c(=O)[nH]1", "AC50": "35 µM (active)"},
      {"smiles": "CC(=O)OC/C=C(\\C)CCC=C(C)C", "outcome": "inactive"},
      {"smiles": "C=CCOC(=O)c1ccccc1C(=O)OCC=C", "outcome": "inactive"},
      {"smiles": "Nc1nc(N)c2nc(CNc3ccc(C(=O)N[C@@H](CCC(=O)O)C(=O)O)cc3)cnc2n1", "outcome": "inactive"},
      {"smiles": "COc1ccc(S(=O)(=O)N2C(=O)[C@@](c3ccccc3OC)(N3C[C@H](O)C[C@H]3C(=O)N(C)C)c3cc(Cl)ccc32)c(OC)c1", "AC50": "15.8 µM (active)"},
      {"smiles": "Cc1cccc([N+](=O)[O-])c1C", "outcome": "inactive"},
      {"smiles": "c1cc(-c2ccncc2)ccn1", "outcome": "inactive"},
      {"smiles": "COc1ccc(C)cc1N", "outcome": "inactive"},
      {"smiles": "C1CCC(SSC2CCCCC2)CC1", "outcome": "inactive"},
      {"smiles": "CCCCN(CCCC)CCCC", "outcome": "inactive"},
      {"smiles": "Cc1ccc(N(C)C)cc1", "outcome": "inactive"},
      {"smiles": "CCCCCC(=O)O", "outcome": "inactive"},
      {"smiles": "CN1CCCC1=O", "outcome": "inactive"},
      {"smiles": "CC=Cc1ccc(O)c(OC)c1", "outcome": "inactive"},
      {"smiles": "Cc1nc(-c2ccc3c(c2)CCN(CCC2CCC(NC(=O)/C=C/c4ccc(F)cc4)CC2)CC3)no1", "note": "(stereo not given)", "outcome": "inactive"}
    ]}
  ]
}
